Measurements as given in PubChem BioAssay (NCATS).
Activity calls are given as the source filed them. Entries that show only a call come without a potency. Calls follow the shape of the dose curve; as a rule, active = well fitted inhibition curve with a large enough effect; inconclusive = small, poorly fitted or top-dose-only effect; inactive = flat fitted curve, though single readings scatter.

test system: Nanoluciferase (engineered Oplophorus gracilirostris luciferase); assay: Primary Nanoluciferase (NLuc) qHTS assay for identification of artifact compounds. (AID 1845222); conditions: NLuc-conditioned medium, Nano-Glo luminescence, 5 min; series mostly up to 54.1 µM
Source text: PI: Alexander Tropsha Ph.D.
UNC Eshelman School of Pharmacy
University of North Carolina, Chapel Hill, North Carolina
Hits from high-throughput screening (HTS) of chemical libraries are often false positives due to their interference with the assay detection technology. In response to this problem, we generated the largest publicly available library of chemical liabilities and developed a free webtool to predict HTS artifacts, both of which are described herein. More specifically, we generated, curated, and integrated HTS datasets for thiol reactivity, redox activity, and luciferase (firefly and nano) activity. Using these curated datasets, we developed and validated several Quantitative Structure-Interference Relationship (QSIR) models to predict nuisance behavior. […] These models were employed for virtual profiling of the National Center for Advancing Translational Science's (NCATS) in-house library, and 256 compounds for each assay were selected for the experimental validation of nuisance behavior. The BA for these external predictions ranged from 58 to 78% for compounds within the applicability domains of the models. […] The models developed in this study, along with aggregation models previously developed by our group (SCAM Detective) were implemented in "Liability Predictor," an online tool which may be used as part of chemical library design or for triaging HTS hits. Both the models and the curated datasets are publicly available at https://liability.mml.unc.edu/.
SEQUENCE No. (e.g., 1, 2, 3, etc.); […] (e.g., Cells, Incubation, Reagent, etc.); VALUE; DESCRIPTION.
1; Reagent; 2 uL; Nanoluciferase media.
2; Compounds and control; 16 nL; Kalypsis pin tool (Wako USA) equipped with a 1536-well pin head.
4; Reagent; 2 uL; Luciferase enzyme.
6; Detection; Luminescence, ViewLux microplate reader.
NOTES (numbers refer to Sequence numbers above)
1. Medium was collected from the culture flasks of NLuc-expressing S16 cells (80% confluent) prior to cell plating, filtered through a 0.22um filter, and frozen at -20C prior to use. Media was diluted (1:55) and 2 uL was dispensed into all wells of a 1536-well assay plate (solid-bottom white plate; Greiner Bio One, Monroe, NC).
2. A Wako Pin-tool (Wako Automation, Richmond, VA) was used to transfer 16 nL of compounds (consisting of 7-plates in qHTS format, final concentration range 18.3 nM to 114 uM) or control Cilnidipine (final concentration range 623 nM to 80 uM).
3. 15 min. incubation at room temperature protected from light.
4. 2 uL of NLuc substrate (1:100 in Nano-Glo luciferase buffer; Nano-Glo luminescence assay, Promega, Madison, WI) was dispensed for a final assay volume of 4 uL.
5. Plates were centrifuged (121xg, 15 seconds) and incubated for 5 minutes.
6. Samples were read for luminescence on a ViewLux CCD imager (PerkinElmer). Data were normalized to no-enzyme (0% activity) and no-inhibitor (DMSO; 100%) controls and the resulting percent inhibition data were fitted to a 4-parameter Hill equation using NCATS in-house software.
Potency is read from the fitted curve at half-maximal effect.

Row | Compound | Potency
1 | CCS(=O)(=O)N1CC(CC#N)(n2cc(-c3ncnc4[nH]ccc34)cn2)C1 | inactive
2 | COCCOc1nc(-c2ccc(Cl)c(Cl)c2)n(-c2ccc(NC(=O)CCl)cc2)n1 | inactive
3 | CO[C@H]1C=CO[C@@]2(C)Oc3c(C)c(O)c4c(O)c(c5c(c4c3C2=O)NC2(CCN(CC(C)C)CC2)N=5)=NC(=O)C(C)=CC=C[C@H](C)[C@H](O)[C@@H](C)[C@@H](O)[C@@H](C)[C@H](OC(C)=O)[C@H]1C | inactive
4 | CS(=O)(=O)N(Cc1ccco1)CC(O)Cn1c2ccccc2c2ccccc21 (stereo not given) | inactive
5 | COc1cc2ncnc(-n3nc(-c4ccccn4)nc3N)c2cc1OC | inactive
6 | CN[C@@H](C)C(=O)N[C@H]1CN(C(=O)CC(C)C)CC[C@H]2CC[C@@H](C(=O)NC(c3ccccc3)c3ccccc3)N2C1=O | inactive
7 | O=c1[nH]cnc2c1ncn2[C@H]1CC[C@@H](CO)O1 | inactive
8 | COc1ccccc1N1CCN(CCCNc2cc(=O)n(C)c(=O)n2C)CC1 | inactive
9 | Clc1ccc(Cn2c(CN3CCCC3)nc3ccccc32)cc1 | inactive
10 | O=C(NC1CCOCC1)c1ccc(-c2cc(-c3cn[nH]c3-c3ccccn3)ccn2)cc1 | inactive
11 | Cn1c(N2CCCCS2(=O)=O)nc(C(=O)NCc2ccc(F)cc2)c(O)c1=O | inactive
12 | CC(C)NCC(O)COc1cccc2[nH]ccc12 (stereo not given) | inactive
13 | CC1(C)CCC(CN2CCN(c3ccc(C(=O)NS(=O)(=O)c4ccc(NCC5CCOCC5)c([N+](=O)[O-])c4)c(Oc4cnc5[nH]ccc5c4)c3)CC2)=C(c2ccc(Cl)cc2)C1 | inactive
14 | O=C(O)c1ccccc1C(=O)Nc1ccc(-c2ccccc2)cc1 | 23.9 µM (active)
15 | Cc1ccn(-c2ccc(-c3ncco3)cc2)c(=O)c1-c1ccc2nc(N)ncc2c1 | inactive
16 | CC(C)(C)NC(=O)Nc1cccc(Nc2ncc(F)c(NC(C)(C)CO)n2)c1 | inactive
17 | Cc1c(NC(=O)c2ccc(C(C)(C)C)cc2)cccc1-c1cn(C)c(=O)c(Nc2ccc(C(=O)N3CCOCC3)cc2)n1 | inactive
18 | NC(=O)c1cccc(-c2cc(Nc3ccc(OC(F)(F)F)cc3)ncn2)c1 | inactive
19 | NC(=O)c1cccc2[nH]c(-c3ccc([C@H]4CCCN4)cc3F)nc12 | inactive
20 | CN1CCN(CCOc2cc(OC3CCOCC3)c3c(Nc4c(Cl)ccc5c4OCO5)ncnc3c2)CC1 | inactive

Row | Compound | Potency
21 | O=C(Nc1ccccc1-c1cn2c(CN3CCNCC3)csc2n1)c1cnc2ccccc2n1 | inactive
22 | COc1ccc(C2Sc3ccccc3N(CCN(C)C)C(=O)C2OC(C)=O)cc1 (stereo not given) | inactive
23 | CC(=O)N(C)C1(c2ccccc2)CCN(CCC[C@]2(c3ccc(Cl)c(Cl)c3)CCCN(C(=O)c3ccccc3)C2)CC1 | inactive
24 | CC(=O)Nc1ccc([C@H](C)C(=O)Nc2ncc(C(C)C)s2)cc1 | inactive
25 | CN(C)C1CCN(C(=O)c2ccc(NC(=O)Nc3nc(N4CCOCC4)nc(N4CCOCC4)n3)cc2)CC1 | inactive
26 | O=c1cc(CN2CCOCC2)occ1OCCCCCSc1ccnc2cc(C(F)(F)F)ccc12 | inactive
27 | COc1ccc2c(Oc3ccc(NC(=O)c4c(C)n(CC(C)(C)O)n(-c5ccccc5)c4=O)nc3)ccnc2c1 | inactive
28 | O=C(NCc1ccccc1)c1csc(Nc2ccncn2)n1 | inactive
29 | CCN(CC)CCNC(=O)c1ccc(N)cc1 | inactive
30 | NC(=O)c1cnc(-c2ccc(C3(N)CCC3)cc2)c(-c2ccccc2)c1 | inactive
31 | CN(C)CCC(c1ccccc1)c1ccccn1 (stereo not given) | inactive
32 | COc1cc2ncnc(Nc3ccc(F)c(Cl)c3)c2cc1OCCCN1CCOCC1 | inactive
33 | CC1CCC(C(=O)N(c2cc(C#CC(C)(C)C)sc2C(=O)O)C2CCC(O)CC2)CC1 (stereo not given) | inactive
34 | CN(C[C@@H]1COCCO1)S(=O)(=O)Nc1ccc2ccc3ncc(-c4cnn(C)c4)cc3c(=O)c2c1 | inactive
35 | CCn1c(C(=O)N(C2CC2)C2CC2)cc2c3c(ncn3C)c(Nc3cc(C)n(C)n3)nc21 | inactive
36 | COc1cc(N2CCC(N3CCN(C)CC3)CC2)ccc1Nc1ncc(Cl)c(Nc2ccccc2S(=O)(=O)C(C)C)n1 | inactive
37 | COc1cc2c(cc1OC)CN(CCc1ccc(NC(=O)c3cc(OC)c(OC)cc3NC(=O)c3cnc4ccccc4c3)cc1)CC2 | inactive
38 | CC(C)[C@H](CO)Nc1nc(Nc2ccc(C(=O)O)c(Cl)c2)c2ncn(C(C)C)c2n1 | inactive
39 | Cc1nc(N)sc1-c1ccnc(Nc2ccc(N3CCOCC3)cc2)n1 | inactive
40 | COc1ccc(Cc2ccc(NC(N)=O)cc2)cc1-c1cccc(Cl)c1 | inactive
